Screening results as filed in PubChem BioAssay.
Most compounds without a hit are left out; they make up all but 4.7% or so of the library.
Pemphigus Ab inh – inhibitors of pemphigus antibody binding to DSG3, primary screen, biochemical, bead-based, flow cytometry, scFv-GFP | Desmoglein-3 (Homo sapiens), P32926 | DSG3-coupled beads, scFv-anti-DSG3-GFP binding; stronger effect = lower value | binding (percent of control), % at 10 µM | 310,000 tested, 0.48% active | AID 588358, 2011;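 active = binding more than 3 SD below its plate's average and above zero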;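 also: hits lower antibody fragment binding to DSG3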
MPTP block – mitochondrial permeability transition pore inhibitors, primary screen, biochemical, isolated mouse mitochondria, absorbance; Ca2+ swelling absorbance, 30 min; inhibition, % at 10 µM; 360,000 tested, 1.4% active;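 active = inhibition of 50% or more, scaled per plate between neutral and stimulator controls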;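 also: 0% = DMSO wells given calcium and 100% = 1 mM EGTA wells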
rCAG RNA binder – binders of r(CAG) RNA repeats, primary screen, biochemical, fluorescence. r(CAG) RNA repeat, TO-PRO-1 dye displacement fluorescence. inhibition, % at 3 µM. 370,000 tested, 1.3% active;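 active = inhibition above the plate cutoff, the mean of all test compounds on that plate plus 3 SD, cut at about 35% in these data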;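 also: 0% = DMSO alone and 100% = 100 µM mitoxantrone as full dye displacement; higher means more dye released from RNA so lower well fluorescence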
ADAM17 inh – ADAM17 inhibitors, primary screen, biochemical, QFRET; Disintegrin and metalloproteinase domain-containing protein 17 (Homo sapiens), P78536; recombinant ADAM17, EDANS/DABCYL FRET peptide cleavage; inhibition, % at 6.95 µM; 370,000 tested, 0.83% active;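 active = inhibition above the mean of compounds lying between control limits plus 3 SD, set per campaign, cut at about 8.5% in these data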;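 also: 0% = DMSO-only wells as the low control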
ADAM10 inh – human ADAM10 inhibitors, primary screen, biochemical, QFRET, HTS; Disintegrin and metalloproteinase domain-containing protein 10 (Homo sapiens), O14672; recombinant ADAM10, EDANS/DABCYL FRET peptide cleavage, 3 h; inhibition, % at 7 µM; 370,000 tested, 0.62% active; AID 720582, 2013;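 active = inhibition above a per-campaign cutoff equal to the mean of compounds falling between control-based bounds plus 3 SD, cut at about 20% in these data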;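 also: 0% = DMSO wells while the 100% control is not disclosed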
Target sequence (O14672 214-748 limits assumed): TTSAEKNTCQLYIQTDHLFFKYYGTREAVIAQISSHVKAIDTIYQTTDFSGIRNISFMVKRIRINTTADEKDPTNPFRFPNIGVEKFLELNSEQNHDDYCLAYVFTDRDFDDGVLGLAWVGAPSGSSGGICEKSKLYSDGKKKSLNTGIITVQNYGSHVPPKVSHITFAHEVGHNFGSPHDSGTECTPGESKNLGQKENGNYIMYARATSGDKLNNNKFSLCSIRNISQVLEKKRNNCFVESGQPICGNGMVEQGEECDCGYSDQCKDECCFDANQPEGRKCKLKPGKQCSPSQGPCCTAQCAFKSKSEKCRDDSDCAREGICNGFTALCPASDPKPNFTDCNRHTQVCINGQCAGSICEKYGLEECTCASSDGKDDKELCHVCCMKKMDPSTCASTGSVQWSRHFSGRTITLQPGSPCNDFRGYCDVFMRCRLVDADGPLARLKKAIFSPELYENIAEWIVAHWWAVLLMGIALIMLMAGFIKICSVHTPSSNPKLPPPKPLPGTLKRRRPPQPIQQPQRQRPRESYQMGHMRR
proKLK7 act – proKLK7 zymogen activators, primary screen, biochemical, fluorescence intensity; Kallikrein-7 (Homo sapiens), P49862; activation, % at 7 µM; purified proKLK7, EDANS-DABCYL substrate fluorescence; 100% is mature enzyme control, 0% vehicle; AID 652039, 2013; 370,000 tested, 0.9% active;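 active = activation above the mean of all tested compounds plus 3 SD, computed per campaign excluding outliers beyond control limits, cut at about 13% in these data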
rCAG binder conf – small molecules binding CAG repeat RNA – biochemical, fluorescence, confirmation | r(CAG) RNA repeat, TO-PRO-1 dye displacement fluorescence | shares compounds with rCAG RNA binder | inhibition, % at 3 µM | AID 652065, 2013 | 4,300 tested, 70% active;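 active = inhibition above a per-plate cutoff, the mean inhibition of sample wells plus 3 SD, cut at about 35% in these data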;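 also: loss of TO-PRO-1 fluorescence as compound displaces dye from 1x1 AA loop RNA; 0% = DMSO only wells and 100% = 100 µM mitoxantrone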
DNA CAG counter – displacement of TO-PRO-1 from CAG DNA duplex, counter-screen for rCAG RNA repeat binder project, biochemical, fluorescence, TO-PRO-1 dye, d(CAG) DNA oligo; shares compounds with rCAG RNA binder; d(CAG) DNA oligo TO-PRO-1 dye displacement; inhibition, % at 3 µM; 4,300 tested, 94% active; AID 652068, 2013;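 active = inhibition above its plate's cutoff, the mean test-well inhibition plus 3 SD, cut at about 4.8% in these data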;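 also: 0% = DNA dye mix with DMSO and 100% = 100 µM mitoxantrone; hits displace the dye from DNA and so lower well fluorescence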
dCAG dye DR – inhibitors of DNA CAG/GTC TO-PRO-1 complex, dose response, counter-screen for rCAG RNA repeat binder project, biochemical, fluorescence, TO-PRO-1 dye. shares compounds with rCAG RNA binder. DNA CAG/GTC duplex TO-PRO-1 dye displacement fluorescence. IC50, µM. 250 tested, 20% active. AID 686960, 2013; in the data active = IC50 below about 10 µM
Starred values were filed as active, the others as inactive; i = inactive; x = no result given.

SMILES | Pemphigus Ab inh | MPTP block | rCAG RNA binder | ADAM17 inh | ADAM10 inh | proKLK7 act | rCAG binder conf | DNA CAG counter | others
CC(=O)Nc1ccc(C(=O)Nc2ccc(S(=O)(=O)N3CCOCC3)cc2)cc1 | 112 | -1 | 2 | 1 | -8 | 0 | x | x
COC(=O)c1sc2nc(C)cc(C)c2c1N | 101 | 0 | 0 | -263 | i | 1 | x | x
O=C(O)c1cc(S(=O)(=O)N2CCN(S(=O)(=O)c3ccc4ccccc4c3)CC2)ccc1Br | 116 | 1 | 53* | 4 | -9 | 0 | 43* | 15*
CC(=O)NS(=O)(=O)c1ccc(N=c2ssc3c2-c2ccc(C)cc2NC3(C)C)cc1 | 102 | -3 | 61* | -2 | 6 | 1 | 52* | 21*
Oc1c(Br)cc(C=Nc2ccc3nc(-c4ccccc4)[nH]c3c2)c(O)c1Br | x | x | 46* | -102 | -369 | -12 | 56* | 25*
CC(C)OCCCn1c(=NC(=O)c2ccncc2)c(C#N)cc2c(=O)n3ccccc3nc21 | 107 | -1 | 3 | -15 | -68 | -1 | x | x
O=C(COc1ccc(F)cc1Cl)Nc1ccc(S(=O)(=O)Nc2nccs2)cc1 | 109 | -2 | 43* | 2 | 4 | 0 | 40* | 13*
CC(=O)Nc1ccc(NC(=O)c2cc(-c3ccccc3)nc3ccccc23)cc1 | 111 | 1 | 10 | -9 | -13 | 0 | x | x
Cn1nc(C(F)(F)F)c(C(=O)Nc2ccc(F)cc2F)c1Sc1cccc(Cl)c1 | 105 | -1 | -5 | -2 | 15 | 0 | x | x
CCOCCCn1c(=NC(C)=O)c(C#N)cc2c(=O)n3cccc(C)c3nc21 | 99 | 2 | -2 | i | i | 12 | x | x
Cc1cc(C)cc(N(CC(=O)Nc2ccc(C(F)(F)F)cc2)S(=O)(=O)c2c(C)[nH]c(=O)[nH]c2=O)c1 | 103 | 2 | 49* | 3 | 18 | 0 | 52* | 16*
C[C@@H]1CN([C@@H](C)CO)S(=O)(=O)c2ccc(/C=C/c3ccccc3)cc2O[C@@H]1CN(C)Cc1ccc(C(=O)O)cc1 | x | -1 | 60* | -1 | -19 | 1 | 66* | 25*
Cc1c(Cc2ccccc2)c(=O)oc2c(C)c(OC(C)C(=O)N[C@@H](Cc3ccccc3)C(=O)O)ccc12 (some centres undefined) | 97 | -2 | 48* | -128 | i | -8 | 61* | 23*
COc1ccc(-c2cc(C(F)F)n3ncc(C(=O)N4CCSCC4)c3n2)cc1 | 99 | 3 | 0 | -29 | -95 | -101 | x | x
O=C(CCN1C(=O)S/C(=C\c2ccccc2)C1=O)Nc1ccc(S(=O)(=O)Nc2nccs2)cc1 | 109 | 3 | 77* | -3 | 3 | 0 | 74* | 39*
CC1CCN(C(=O)c2[nH]cnc2C(=O)Nc2ccc(Cl)cc2)CC1 | 99 | 0 | 4 | -3 | 2 | 1 | x | x
CC1Cc2ccccc2N1S(=O)(=O)c1cccc(C(=O)NCCCO)c1 (centres undefined) | 100 | -5 | 2 | -1 | -4 | -1 | x | x
CCOC(=O)CSc1nc2ccsc2c(=O)n1C1CCN(C(=O)OCC)CC1 | 98 | -1 | x | x | x | x | x | x
CCOCC(=O)Nc1nc2ccc(S(C)(=O)=O)cc2s1 | x | -5 | -2 | -6 | 0 | 0 | x | x
COc1ccc(C(=O)N/C(=C/c2ccc(Cl)cc2)C(=O)Nc2ccc(C(=O)O)cc2)cc1 | 101 | 0 | 46* | -2 | 2 | 0 | 42* | 12*
CSc1nc2ccc(NC(=O)c3ccco3)cc2s1 | 109 | -1 | 3 | 0 | 4 | 1 | x | x
CN(C(=O)c1cccc(NC(=O)Cc2ccc(NC(=O)C3CCN(S(=O)(=O)c4cccc([N+](=O)[O-])c4)CC3)cc2)c1)C1CC1 | 99 | -2 | 11 | 2 | -3 | 0 | x | x
O=S(c1cc(Cl)cc(Cl)c1O)c1cc(Cl)cc(Cl)c1O | x | 47 | 40* | 0 | 7 | 0 | 44* | 11* | dCAG dye DR=9.4*
CCCCOc1ccc(-c2c(C#N)c(N)nc(SCC(N)=O)c2C#N)cc1 | 113 | 2 | 23 | 0 | 6 | -3 | x | x
O=C(COC(=O)/C=C/c1cccc(Cl)c1)NC1CC1 | 100 | -1 | 0 | 0 | -3 | 0 | x | x
SMILES | Pemphigus Ab inh | MPTP block | rCAG RNA binder | ADAM17 inh | ADAM10 inh | proKLK7 act | rCAG binder conf | DNA CAG counter | others
COc1cc(C)c(C(=O)Oc2cc(C)c(C(=O)O)c(O)c2C)c(OC)c1C | x | 1 | 52* | -2 | 4 | 1 | 55* | 17*
COc1ccc(Cl)cc1NC(=O)CSc1nc(-c2ccccc2)cc(=O)[nH]1 | 115 | 3 | 43* | 8 | 12 | -1 | 68* | 30*
C[C@@H]1CN(c2ccc(N3CCNC[C@H]3C)cc2C#N)C[C@H](C)O1 | x | x | 3 | -11 | -54 | 2 | x | x
Cc1cc(N2CCN(C(=O)OC(C)(C)C)C[C@@H]2C)ccc1N1C[C@@H](C)O[C@@H](C)C1 | x | x | 0 | 0 | -4 | 1 | x | x
CNc1cnc(-c2ccccc2OC)cn1 | x | -1 | -1 | i | i | 11 | x | x
C#CCOCCOCCOCCNc1nc(N2CCN(C(=O)[C@H]([C@@H](C)CC)n3cc(CCC(=O)O)nn3)CC2)nc(N2CCN(C(=O)[C@H](CCCCN)n3cc(CC(C)O)nn3)CC2)n1 (some centres undefined) | 101 | -2 | -10 | -4 | -9 | 1 | x | x
Cc1nc2cc(NC(=O)Nc3cccc4ccccc34)ccc2n1C | 99 | 1 | 3 | -16 | -58 | -4 | x | x
Cc1ccc(S(=O)(=O)Oc2ccc(/C=N/N=C3/NC(=O)C(CC(=O)O)S3)cc2)cc1[N+](=O)[O-] (centres undefined) | 99 | 1 | 41* | 1 | 4 | 0 | 29 | 8.5*
COc1ccc(NC(=O)Nc2nnc(-c3ccco3)s2)cc1 | 98 | 27 | 23 | -1 | 4 | 0 | x | x
Cc1nc2c(C(=O)NCc3ccccc3Cl)c[nH]n2c(=O)c1Cl | 102 | 0 | 81* | -8 | -20 | 0 | 58* | 21*
